High-throughput results deposited in PubChem by several laboratories.
Compounds with a hit are over-represented: about 2.7% of the library has one in this group of screens.
F508del corr = F508del CFTR correction, initial screen, CFBE line, single point. 350,000 compounds, 0.36% hits. AID 720511, 2013. CFBE cells, YFP halide quenching; stimulated with forskolin plus potentiator P3; % fluorescence drop versus neutral controls. activity (quench increase), % at 7.58 µM;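 active means mean added fluorescence quench of at least 8% versus neutral control, with both replicates also reaching 8%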;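 further: cells transiently co-express mutant CFTR-F508del with the halide-sensitive YFP; corrector assay measuring rescue of mutant channel to the surface after 24 h compound exposure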
MPTP block = mitochondrial permeability transition pore inhibitors, primary screen, biochemical, isolated mouse mitochondria, absorbance | AID 602449, 2012 | Ca2+ swelling absorbance, 30 min | 360,000 compounds, 1.4% hits | inhibition, % at 10 µM;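 active means inhibition of 50% or more, scaled per plate between neutral and stimulator controls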
NRP1-CendR mod = modulators of CendR peptide binding to NRP-1, primary screen, biochemical, fluorescence polarization, uHTS. Neuropilin-1 (Homo sapiens), O14786. FAM-RPARPAR peptide binding to NRP-1. inhibition, % at 25 µM. 360,000 compounds, 0.85% hits. AID 602438, 2012;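 active means inhibition or corrected inhibition above about 18%, plus a signal ratio from 0.5 to 1.5, limit read from the data, passing the limit was not always enough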
SKN-1 inh = suppressors of acrylamide-induced Pgst-4::GFP reporter in worms, primary screen, SKN-1 inhibitor project, whole organism, uHTS, GFP/RFP fluorescence ratio, strain VP596; 360,000 compounds, 0.49% hits; inhibition, % at 21.8 µM; C. elegans VP596 Pgst-4::GFP/RFP ratio, 24 h; AID 624304, 2012;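 active means interference check ratio from 0.5 to 1.5 plus GFP to RFP signal ratio inhibition reaching or exceeding a fixed threshold, cut at about 30% in these data, passing the limit was not always enough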
ATG4B inhibitor = ATG4B protease inhibitors, primary screen, biochemical, fluorescence, uHTS; ATG4B cleavage of LC3-PLA2, NBD-HPC fluorescence, 1 h; inhibition, % at 8.33 µM; 340,000 compounds, 0.51% hits; AID 504462, 2011; in the data active means inhibition above about 40%
Target sequence (Q9Y4P1 whole entry, looked up): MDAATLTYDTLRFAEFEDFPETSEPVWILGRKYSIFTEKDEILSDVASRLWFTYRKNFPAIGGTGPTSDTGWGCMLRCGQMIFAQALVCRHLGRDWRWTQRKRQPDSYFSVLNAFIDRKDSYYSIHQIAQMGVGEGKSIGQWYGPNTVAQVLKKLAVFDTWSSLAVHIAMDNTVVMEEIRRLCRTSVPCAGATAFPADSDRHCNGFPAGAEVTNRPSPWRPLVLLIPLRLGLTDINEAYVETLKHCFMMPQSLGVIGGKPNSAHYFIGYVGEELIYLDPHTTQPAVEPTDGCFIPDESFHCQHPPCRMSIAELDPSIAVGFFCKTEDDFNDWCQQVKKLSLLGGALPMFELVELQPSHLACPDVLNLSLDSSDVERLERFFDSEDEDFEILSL
PLA2 ctr = PLA2 enzyme inhibition, counter-screen for ATG4B inhibitor project, biochemical, single concentration, uHTS hits | inhibition, % at 8.33 µM | shares compounds with ATG4B inhibitor | 1,600 compounds, 66% hits | purified PLA2, NBD-C6-HPC fluorescence, 45 min; in the data active means inhibition above about 50%
Target sequence (P04054 whole entry, looked up): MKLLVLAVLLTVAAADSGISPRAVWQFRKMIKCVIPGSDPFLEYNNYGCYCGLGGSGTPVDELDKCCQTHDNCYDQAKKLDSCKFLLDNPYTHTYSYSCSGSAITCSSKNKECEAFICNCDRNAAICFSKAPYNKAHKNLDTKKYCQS
Large screens that a line does not name were inactive (follow-up assays come after a bar, where shown).

C[C@H]1CCCCO[C@H](CN(C)C(=O)C2CCCCC2)[C@@H](C)CN([C@@H](C)CO)C(=O)c2cc(NS(=O)(=O)c3cccs3)ccc2O1	none (no result: MPTP block, NRP1-CendR mod, SKN-1 inh, ATG4B inhibitor)
Cc1ccc(N2CC(O)=C(c3nc4ccccc4c(=O)[nH]3)C2=N)cc1C	ATG4B inhibitor 46 | PLA2 ctr inactive
CCCNC(=O)C[C@H]1CC[C@@H]2[C@@H](COc3ccc(NC(=O)C4CCOCC4)cc3C(=O)N2C)O1	none (no result: MPTP block, NRP1-CendR mod, SKN-1 inh, ATG4B inhibitor)
CC1CCN(CC(=O)Nc2ccccc2-c2ccccc2)CC1	NRP1-CendR mod 36, ATG4B inhibitor 45 | PLA2 ctr 69
CC(=O)N[C@@H]1CC[C@@H](CCNC(=O)C2CCC2)O[C@@H]1CO	none (no result: MPTP block, NRP1-CendR mod, SKN-1 inh, ATG4B inhibitor)
COCC(=O)Nc1ccc2c(c1)C(=O)N(C)[C@@H]1CC[C@@H](CC(=O)NCc3ccc(OC)cc3)O[C@H]1CO2	none (no result: MPTP block, NRP1-CendR mod, SKN-1 inh, ATG4B inhibitor)
COc1cc(-c2nnc(SCc3c(F)cccc3Cl)o2)cc(OC)c1OC	ATG4B inhibitor 42 (no result: F508del corr) | PLA2 ctr 57
COc1ccc(CN(C)C[C@@H]2OCCCC[C@H](C)Oc3ccc(NC(=O)Nc4c(C)noc4C)cc3C(=O)N([C@H](C)CO)C[C@H]2C)cc1	none (no result: MPTP block, NRP1-CendR mod, SKN-1 inh, ATG4B inhibitor)
Cc1noc(C)c1NC(=O)N(C)C[C@H]1Oc2ccc(NS(=O)(=O)c3cccs3)cc2CC(=O)N([C@@H](C)CO)C[C@H]1C	none (no result: MPTP block, NRP1-CendR mod, SKN-1 inh, ATG4B inhibitor)
C=Cc1ccc(COC(=O)c2cn(CC)c3nc(C)ccc3c2=O)cc1	ATG4B inhibitor 40 | PLA2 ctr inactive
O=S(=O)(Nc1ncnc2sc3c(c12)CCC3)c1ccc2ccccc2c1	ATG4B inhibitor 41 (no result: F508del corr) | PLA2 ctr 56
CCOC(=O)CSc1nc2ccccc2c(=O)n1C1CCCC1	ATG4B inhibitor 44 (no result: F508del corr) | PLA2 ctr 65
N#Cc1c(NC(=S)NC(=O)C2CCCC2)sc2c1CCCCC2	ATG4B inhibitor 74 (no result: F508del corr) | PLA2 ctr inactive
Clc1cccc(Cl)c1CSc1nnc(-c2sccc2-n2cccc2)o1	ATG4B inhibitor 53 (no result: F508del corr) | PLA2 ctr 65
CN1CCC(N(C)C(=O)c2cc(S(=O)(=O)N(C)c3ccccc3)ccc2Cl)CC1	none
COc1ccc(CN2[C@H](CO)[C@@H]3c4ccccc4N(C(=O)c4ccccc4)C[C@@H]32)cc1	none (no result: MPTP block, NRP1-CendR mod, SKN-1 inh, ATG4B inhibitor)
COc1ccc(C2=NOC(Cn3nc(C(=O)NCc4cccc(Br)c4)cc3-c3ccccc3)C2)cc1 (stereo not given)	ATG4B inhibitor 53 | PLA2 ctr 59
COc1cc(/C=C2\SC(=Nc3ccccc3)NC2=O)cc(Cl)c1O	none
O=C(Oc1cncc(Cl)c1)c1sccc1Cl	ATG4B inhibitor 98 | PLA2 ctr inactive
O=C(CSc1ccc(Br)c2cccc(Cl)c12)Nc1ccc(S(=O)(=O)Nc2nccs2)cc1	ATG4B inhibitor 48 | PLA2 ctr 53
CNC(=O)Nc1cccc(-c2cc(-c3c(Cl)cccc3Cl)no2)c1	ATG4B inhibitor 59 | PLA2 ctr 65
C[C@@H]1CN([C@@H](C)CO)C(=O)c2cccc(NC(=O)C3CCOCC3)c2O[C@@H]1CN(C)Cc1ccncc1	none (no result: MPTP block, NRP1-CendR mod, SKN-1 inh, ATG4B inhibitor)
CC1CCN(C(C)C(=O)Nc2ccccc2-c2ccccc2)CC1 (stereo not given)	SKN-1 inh 44, ATG4B inhibitor 43 (no result: F508del corr) | PLA2 ctr 53
O=C(Cn1cccc1C(=O)c1ccccc1)NCCc1ccc(Cl)cc1	ATG4B inhibitor 45 | PLA2 ctr 53
COCCn1c(SCC(=O)Nc2cccnc2Cl)nc2cc(Cl)ccc2c1=O	none
CCCCNc1nc(N)nc(-c2cc(Cl)ccc2O)n1	ATG4B inhibitor 46 (no result: F508del corr) | PLA2 ctr 50
Cc1ccc(S(=O)(=O)N2[C@@H](c3ccc(C(C)(C)C)cc3)C(C(=O)O)=CC[C@H]2c2cccc(Cl)c2)cc1	ATG4B inhibitor 41 | PLA2 ctr 61
Cc1noc(C)c1S(=O)(=O)Nc1ccc2c(c1)C(=O)N([C@H](C)CO)C[C@H](C)[C@H](CN(C)C(=O)Nc1ccc3c(c1)OCO3)OCCCC[C@@H](C)O2	none (no result: MPTP block, NRP1-CendR mod, SKN-1 inh, ATG4B inhibitor)
O=C(NCc1cccc(C(F)(F)F)c1)N1CCN(C(=O)c2ccccc2)CC1	ATG4B inhibitor 56 | PLA2 ctr 61
N#C[C@@H]1[C@H](c2ccccc2-c2ccccc2)[C@H](CO)N1C(=O)Cc1cccnc1	none (no result: MPTP block, NRP1-CendR mod, SKN-1 inh, ATG4B inhibitor)
O=C(O)Cc1csc2ccccc12	none (no result: F508del corr)
COc1ccc(C)cc1S(=O)(=O)N(CC(=O)Nc1cccc([N+](=O)[O-])c1)c1ccccc1	ATG4B inhibitor 84 (no result: F508del corr) | PLA2 ctr 90
Cc1ccc(NC(=S)Nc2cc(-c3ccccc3)[nH]n2)cc1Cl	none
Cc1noc(C)c1NC(=O)Nc1ccc2c(c1)CC(=O)N([C@@H](C)CO)C[C@H](C)[C@@H](CN(C)Cc1ccc(-c3ccccc3)cc1)O2	none (no result: MPTP block, NRP1-CendR mod, SKN-1 inh, ATG4B inhibitor)
Cc1ccc(S(=O)(=O)N(C)C[C@H]2Oc3ccc(NC(=O)Nc4c(C)noc4C)cc3C(=O)N([C@@H](C)CO)C[C@H]2C)cc1	none (no result: MPTP block, NRP1-CendR mod, SKN-1 inh, ATG4B inhibitor)
O=C(Nc1ccccc1Cl)C1C(c2ccccc2)C1(Cl)Cl (stereo not given)	ATG4B inhibitor 52 | PLA2 ctr 56
O=C(Nc1cccc(N=Cc2cc(Cl)cc(Br)c2O)c1)c1ccco1	ATG4B inhibitor 66 | PLA2 ctr 56
CC1(C)CCCN(C(=O)c2ccc3c(c2NCCO)C(=O)c2ccccc2C3=O)C1	NRP1-CendR mod 28, ATG4B inhibitor 68 (no result: F508del corr) | PLA2 ctr 63
COC(=O)C1=C(N)N(c2ccccc2C(F)(F)F)C2=C(C(=O)CCC2)C1c1ccc2c(c1)OCO2 (stereo not given)	ATG4B inhibitor 54 (no result: F508del corr) | PLA2 ctr 68
Fc1ccc(CSc2nc3ccccc3[nH]2)c2ccccc12	ATG4B inhibitor 66 (no result: F508del corr) | PLA2 ctr 74
O=C(CSCc1c(F)cccc1Cl)NNC(=S)NC1CCCCC1	ATG4B inhibitor 66 | PLA2 ctr 63
COc1ccc2nc(C)cc(N/N=C/c3cccc(OC)c3O)c2c1	none
COc1ccc(NC(=O)Nc2cccc3c2O[C@H](CN(C)C(=O)Nc2ccc(F)cc2)[C@@H](C)CN([C@H](C)CO)C3=O)cc1	none (no result: MPTP block, NRP1-CendR mod, SKN-1 inh, ATG4B inhibitor)
CN(c1ccccc1)C1CCCCC1NS(=O)(=O)c1ccc(Cl)cc1 (stereo not given)	ATG4B inhibitor 57 (no result: F508del corr) | PLA2 ctr 64
CN(CC(=O)NCC1CCCO1)S(=O)(=O)c1cc(Cl)ccc1Cl (stereo not given)	ATG4B inhibitor 93 (no result: F508del corr) | PLA2 ctr inactive
N#Cc1c(-c2ccccc2)nc(SCC(=O)N2c3ccccc3Sc3ccccc32)[nH]c1=O	ATG4B inhibitor 57 | PLA2 ctr 59
C=CCn1c(SCc2nc3ccccc3c(=O)[nH]2)nc2ccccc2c1=O	none (no result: F508del corr)
